The text below walks through data of PubChem BioAssay AID1259418 (Broad Institute, 2018).

Out of some 3,400 compounds screened, about 840 (25%) were called active. About 11% were inconclusive and are not listed. These entries were drawn from the full list. Measured potencies and affinities stand elsewhere. A number with no mark means an inactive call.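 Rule for the calls: active = fitted half-maximal concentration of signal decrease at or below twice the sample's top tested concentration; inconclusive = flat curve between -70 and -30 percent, or poor fit; inactive = flat within 30 percent, signal rise, or potency above limit.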

The nature of this experiment: T. gondii growth inhibition with IFN-gamma, dose response, cell-based, ME49Luc, HeLa, luciferase, 72 h (AID 1259418). Particulars: T. gondii ME49Luc in IFN-y HeLa, active compounds read low, -100% = high-dose IFN-γ control wells; at 19.5 µM unless noted.
`O=C(CC1Nc2c3ccccc3nc(=S)n2C1=O)NCCC1=CCCCC1` (stereo not given): the max activity was 25.3% [at 0.68 µM].

Turning to `Cc1ccc(CSC2=Nc3ccccc3C3=NC(CC(=O)NCc4ccco4)C(=O)N23)cc1` (stereo not given), the max activity was 10.3% [at 0.35 µM].

Consider `O=C(CC1N=C2c3ccccc3N=C(SCc3ccccc3F)N2C1=O)NCc1ccco1` (stereo not given), for which the max activity was -17.8%.

Take `CC(C)(C)c1ccc(CSC2=Nc3ccccc3C3=NC(CCC(=O)NCc4ccco4)C(=O)N23)cc1` (stereo not given): the max activity is 15.7% [at 0.16 µM].

Take `Cc1ccc(CSC2=Nc3ccccc3C3=NC(CCC(=O)NCc4ccco4)C(=O)N23)cc1` (stereo not given): the max activity is 39.1%.

With `Cc1nc(OCC(=O)Nc2cccc(Cl)c2)c2ccccc2n1`, the max activity is -6.84% [at 0.35 µM].

`Cc1ccc(C)c(-c2coc(-c3ccc(NC(=O)C(C)(C)C)cc3)n2)c1`: the max activity was 13.3% [at 0.16 µM].

As for `COCCN1CCN(S(=O)(=O)c2ccccc2)Cc2cccnc21`, the max activity is 18.1%.

As for `Cc1cc(C)cc(NC(=O)COc2nc(C)nc3ccccc23)c1`, the max activity is -16.7% [at 5 µM].

Take `Cc1nc(OCC(=O)Nc2cccc(Br)c2)c2ccccc2n1`: the max activity was 18% [at 0.35 µM].

For the compound `CCOC(=O)c1ccccc1NC(=O)COc1nc(C)nc2ccccc12`, the max activity is 26.7% [at 10 µM].

In the case of `COc1ccc(C)cc1NC(=O)COc1nc(C)nc2ccccc12`, the max activity was 17.5% [at 0.68 µM].

For the compound `COc1ccc(OC)c(NC(=O)COc2nc(C)nc3ccccc23)c1`, the max activity was 27.6% [at 2.6 µM].

On to `Cc1cc(C)c(NC(=O)COc2nc(C)nc3ccccc23)c(C)c1`, for which the max activity was -16.7% [at 0.68 µM].

Take `CCc1cccc(C)c1NC(=O)COc1nc(C)nc2ccccc12`: the max activity was 13.2% [at 0.68 µM].

For the compound `COC(=O)c1ccc(Cl)cc1NC(=O)COc1nc(C)nc2ccccc12`, the max activity is 29% [at 0.16 µM].

In the case of `CCOc1cccc(CC(=O)N2CCC3(CC2)Nc2cc(F)ccc2-n2cccc23)c1OCC`, the max activity was 11.6% [at 0.35 µM].

Regarding `O=C(NCCc1csc(-c2ccccc2)n1)[C@H]1CSCN1C(=O)Cc1ccc(F)cc1`, the max activity is 10.7% [at 10 µM].

On to `Cc1ccc(C)c(-c2coc(-c3ccc(NC(=O)NCc4ccc(F)cc4)cc3)n2)c1`, for which the max activity was -8.97% [at 1.35 µM].

On to `CCOc1ccc(C(=O)N2CCC3(CC2)Nc2ccc(C)c(C)c2-n2cccc23)cc1`, for which the max activity is -13.2%.

With `Cc1cccc(C(=O)Nc2c(C(=O)NCc3ccccn3)[nH]c3ccccc23)c1`, the max activity is 17.8% [at 2.6 µM].

With `CN(C)CCN1CCC2(CCCN(C(=O)C3CCOC3)C2)C1=O` (stereo not given), the max activity was 39.4%.

For the compound `Cc1cccc(-c2nc(Cn3nnc(-c4nc(-c5ccccc5C)no4)c3C)c(C)o2)c1`, the max activity is 5.08% [at 0.35 µM].

`O=C(Nc1ccc(-c2nc(-c3cccc(Br)c3)co2)cc1)c1ccco1`: the max activity is 21.7%.

Take `O=C(NCCc1csc(-c2ccccc2)n1)[C@H]1CCCN1C(=O)COc1ccccc1`: the max activity was -18.8%.

With `COc1cc(NC(=O)COc2nc(C)nc3ccccc23)cc(OC)c1`, the max activity is -12.3% [at 0.35 µM].

On to `Cc1nc(OCC(=O)Nc2ccc3c(c2)OCO3)c2ccccc2n1`, for which the max activity is 12.1% [at 5 µM].

`COc1ccc(NC(=O)COc2nc(C)nc3ccccc23)cc1`: the max activity was 19.3% [at 0.68 µM].

For the compound `Cc1nc(OCC(=O)Nc2ccc(F)cc2F)c2ccccc2n1`, the max activity was -20.9% [at 1.35 µM].

Turning to `Cc1nc(OCC(=O)Nc2ccc(Cl)cc2F)c2ccccc2n1`, the max activity was -13% [at 0.16 µM].

Consider `Cc1nc(OCC(=O)Nc2ccc(F)cc2)c2ccccc2n1`, for which the max activity was 17.7% [at 10 µM].

For the compound `CCc1nc(OCC(=O)NCc2ccc3c(c2)OCO3)c2ccccc2n1`, the max activity was 11.9% [at 0.35 µM].

As to `Cc1nc(OCC(=O)Nc2ccccc2)c2ccccc2n1`, the max activity was 12.4% [at 0.16 µM].

On to `O=C(Cc1ccc(F)cc1)N1CCC2(CC1)Nc1cc(F)ccc1-n1cccc12`, for which the max activity is 16% [at 0.16 µM].

Take `O=C(NCc1ccccc1)Nc1ccc(-c2nc(-c3ccccc3)co2)cc1`: the max activity is 42.6%.

In the case of `Cc1cc(C2CCCN2C(=O)Cn2nc(C(F)(F)F)c3c2CCCC3)on1` (stereo not given), the max activity is -9.58% [at 0.16 µM].

As to `CC(C)c1cc(C2CCCN2C(=O)Cn2nc(C(F)(F)F)c3c2CCCC3)on1` (stereo not given), the max activity is 9.58% [at 2.6 µM].

Consider `CCCc1cc(C2CCCN2C(=O)Cn2nc(C(F)(F)F)cc2C)no1` (stereo not given), for which the max activity is 9.64% [at 1.35 µM].

Consider `Cc1cc(C2CCCN2C(=O)Cn2nc(C(F)(F)F)cc2C)no1` (stereo not given), for which the max activity was 11.8% [at 2.6 µM].

Turning to `CCc1cc(C2CCCN2C(=O)Cn2nc(C(F)(F)F)c3c2CCCC3)on1` (stereo not given), the max activity is 14.3% [at 0.16 µM].

Take `CC(C)c1cc(C2CCCN2C(=O)Cn2nc(C(F)(F)F)c3c2CCCC3)no1` (stereo not given): the max activity was 6.95% [at 0.16 µM].

On to `COCCCNC(=O)Cn1c(=O)c(S(=O)(=O)c2ccccc2)cc2ccccc21`, for which the max activity is -8.44% [at 0.35 µM].

As to `Cc1ccc(-c2nc3c(s2)CN(S(=O)(=O)c2ccc(Cl)cc2)CC3)cc1`, the max activity was 6.55% [at 10 µM].

With `COc1cccc(CC(=O)N2CCC3(CC2)Nc2cc(OC)ccc2-n2cccc23)c1`, the max activity is 12.8% [at 0.35 µM].

In the case of `COc1ccc(CCNc2nc(SCc3cc(=O)n4cc(Cl)ccc4n3)nc3ccccc23)cc1OC`, the max activity was 12.8%.

For `Cc1ccc(Cn2c(CN3CCC(C(=O)NCc4cccnc4)CC3)cc3ccccc32)cc1`, the max activity was 16.6% [at 2.6 µM].

With `CN1C[C@H]2CN(Cc3ccc4c(c3)OCO4)CCC[C@@]2(C(=O)O)C1`, the max activity is 12.4%.

Turning to `COc1cccc(C(=O)N2CCC3(CC2)Nc2ccc(Cl)cc2-n2cccc23)c1`, the max activity was 7.04% [at 10 µM].

On to `Cc1cccc(OCC(=O)N2CCC(C(=O)NCCc3csc(-c4ccccc4)n3)CC2)c1`, for which the max activity is 9.91%.

With `CN(C)C(=O)c1cc2c(nc1NCC1CC1)CCN(Cc1ccccn1)CC2`, the max activity was 32.5%.

As for `CCc1cnc(N2CCc3cc(C(=O)NCC4CC4)c(N(C)C)nc3CC2)nc1`, the max activity was -14.2% [at 2.6 µM].

As for `COc1ccc(C(=O)N2CCC3(CC2)Nc2ccc(Cl)cc2-n2cccc23)cc1OC`, the max activity was 9.68% [at 0.68 µM].

On to `O=C(Nc1ccc(-c2nc(-c3ccccc3)co2)cc1)C1CCCCC1`, for which the max activity is 11.6% [at 10 µM].

On to `CCc1ccc(-c2noc(-c3nnn(Cc4nc(-c5ccccc5OC)oc4C)c3C)n2)cc1`, for which the max activity was 11.7% [at 1.35 µM].

In the case of `Cc1cccc(OCC(=O)N2CCC[C@@H]2C(=O)NCCc2csc(-c3ccccc3)n2)c1`, the max activity was 9.84% [at 2.6 µM].

Consider `COCC(=O)N1CC(=O)N2[C@H](CO)[C@@H](c3ccc(C#CC4CC4)cc3)[C@@H]2C1`, for which the max activity was 39.9%.

For `COCC(=O)N1CC(=O)N2[C@H](CO)[C@H](c3ccc(C#CC4CC4)cc3)[C@@H]2C1`, the max activity is 43.4%.

`O=C(Cc1cccnc1)N1CC(=O)N2[C@@H](CO)[C@H](c3ccc(C#CC4CCCCC4)cc3)[C@@H]2C1`: the max activity is 14.3% [at 10 µM].

With `Cc1ccc(-c2noc(-c3nnn(Cc4nc(-c5ccccc5)oc4C)c3C)n2)cc1C`, the max activity was 6.16%.

Turning to `O=C(Cc1cccs1)N1CCC2(CC1)Nc1cc(F)ccc1-n1cccc12`, the max activity was 7.4% [at 2.6 µM].

On to `Cc1cccc(S(=O)(=O)N2CCC(C(=O)NCCc3csc(C)n3)CC2)c1`, for which the max activity is -8.91%.

In the case of `COc1ccccc1-c1nc(Cn2nnc(-c3nc(-c4cccc(OC)c4OC)no3)c2C)c(C)o1`, the max activity is -11.2%.

Take `Cc1ccc(-c2noc(-c3nnn(Cc4nc(-c5ccccc5)oc4C)c3C)n2)cc1`: the max activity was 8.04%.

As to `O=C(Nc1ccc(-c2nc(-c3ccccc3)co2)cc1)Nc1ccc(F)c(Cl)c1`, the max activity was 15.9%.

Consider `CC(C)CNC(=O)C1Cn2ccnc2C2(CCN(c3ncccn3)CC2)O1` (stereo not given), for which the max activity was 47.8%.

With `Cc1cccc(-c2nc(Cn3nnc(-c4nc(-c5cccc(Br)c5)no4)c3C)c(C)o2)c1`, the max activity is 7% [at 0.68 µM].

Turning to `CC(C)c1ccc(S(=O)(=O)N2CCC3(CC2)NCCN=C3NCc2ccc(F)cc2)cc1`, the max activity was -13.4% [at 10 µM].

Regarding `COCCNC1=NCCNC12CCN(S(=O)(=O)c1ccc(C(C)C)cc1)CC2`, the max activity is -6.8% [at 1.35 µM].

`COc1ccccc1CCC(=O)Nc1ccc2c(c1)CCC(=O)N2C`: the max activity is -10.7% [at 0.16 µM].

Regarding `O=C1CCc2cc(NC(=O)c3cncc(Br)c3)ccc2N1`, the max activity is 4.53% [at 0.68 µM].

As to `Cc1cccc(NC(=O)Nc2ccc(-c3nc(-c4cc(C)ccc4C)co3)cc2)c1`, the max activity is 6.67%.

For `CC(C)CC#Cc1ccc([C@@H]2[C@H]3CN(C(=O)Nc4cc(F)ccc4F)CC(=O)N3[C@H]2CO)cc1`, the max activity is 2.95% [at 0.16 µM].

With `Cc1oc(-c2ccccc2)nc1Cn1nnc(-c2nc(-c3cccc(C(F)(F)F)c3)no2)c1C`, the max activity is -10.4% [at 0.35 µM].

Regarding `CCC(C(=O)N1CCC2(CC1)Nc1cc(OC)ccc1-n1cccc12)c1ccccc1` (stereo not given), the max activity was 9.09% [at 0.35 µM].

For the compound `N#CCSC1=Nc2ccccc2C2=NC(CCC(=O)NCCc3ccccc3)C(=O)N12` (stereo not given), the max activity was 23.8% [at 0.16 µM].

Consider `O=C(CC1N=C2c3ccccc3N=C(SCc3ccc(F)cc3)N2C1=O)NCc1ccccc1` (stereo not given), for which the max activity was 12.9% [at 10 µM].

With `COc1ccccc1CNC(=O)CCC1N=C2c3ccccc3N=C(SCc3ccc(C)cc3)N2C1=O` (stereo not given), the max activity was 16.9% [at 0.16 µM].

Regarding `CCOC(=O)CSC1=Nc2ccccc2C2=NC(CCC(=O)NCCc3ccccc3)C(=O)N12` (stereo not given), the max activity was 12.5%.

With `O=C(CCC1N=C2c3ccccc3N=C(SCc3cccc(F)c3)N2C1=O)NCCc1ccccc1` (stereo not given), the max activity is 28.7%.

With `O=C(CC1N=C2c3ccccc3N=C(SCc3cccc(F)c3)N2C1=O)NCc1ccc(F)cc1` (stereo not given), the max activity was 31.4% [at 2.6 µM].
